Results reported in PubChem BioAssay (EPA / NIEHS).
Active and inactive are the calls of the source. Rule for the calls: active = hit-call score of the fitted dose curve at least 0.9, where 1 is the maximum; inactive = score below 0.9.

Read-out: Vascular cell adhesion molecule 1 (VCAM1), VCAM1 (gene 7412)
Assay: BSK_LPS_VCAM1: BioMAP Diversity Plus: LPS Assay for Vascular cell adhesion molecule 1 (VCAM1) Biomarker Activity (AID 2283086)
Settings: primary human HUVEC with PBMC; actives raise or lower the signal
Summary of the method: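 Cells are dosed in an LPS-stimulated endothelial/mononuclear co-culture and, after 24 h, VCAM-1 is quantified by ELISA. Activity in either direction is fitted relative to the DMSO negative control.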

Q: Which outcome does the source give for `O=C=NCCCCCCN=C=O` here?
A: inactive

Q: Which outcome does the source give for `c1ccc2ccccc2c1` here?
A: inactive

Q: How did the AC50 turn out when `O=CCCCC=O` was run?
A: 33 µM (active)

Q: `COc1cc(C(=O)NC2CCN(C)CC2)ccc1Nc1ncc2c(n1)N(C1CCCC1)CC(F)(F)C(=O)N2C` was tested. Which AC50 did it give?
A: 11.2 µM (active)

Q: `O=C1c2ccccc2C(=O)N1CCc1noc(-c2ccc(CN3CCCCCC3)s2)n1` was tested. Which outcome did it give?
A: inactive

Q: For `CCCC(=O)OCCC(C)C`, which outcome is on record?
A: inactive

Q: `Clc1cc(Cl)c2c(c1)N=C1CCCCCN1C2` was tested. Which outcome did it give?
A: inactive

Q: For `CC(C)(c1cc(Br)c(O)c(Br)c1)c1cc(Br)c(O)c(Br)c1`, which AC50 is on record?
A: 26.7 µM (active)

Q: Which outcome does the source give for `CCCOC(=O)c1cc(O)c(O)c(O)c1` here?
A: inactive

Q: For `O=C(OCCCCCCOC(=O)c1ccccc1)c1ccccc1`, which outcome is on record?
A: inactive

Q: Which AC50 does the source give for `CC(C)(C)c1cc(/C=C2\SC(N)=NC2=O)cc(C(C)(C)C)c1O` here?
A: 15.6 µM (active)

Q: How did the outcome turn out when `CCO[Si](CCCNC(N)=O)(OCC)OCC` was run?
A: inactive

Q: Which outcome does the source give for `O=C(O)Cn1c(=O)n(Cc2ccc(Br)cc2F)c(=O)c2ccc(Cl)cc21` here?
A: inactive

Q: How did the AC50 turn out when `COc1ccc2cc(S(=O)(=O)N[C@H](CC(=O)N[C@H](Cc3ccc(CN4[C@H](C)CCC[C@@H]4C)cc3)C(=O)N(C)C(C)C)c3ccc4c(c3)OCO4)ccc2c1` was run?
A: 11.3 µM (active)

Q: `CC(C)(C)c1csc(-c2cc3cc(OCc4ccccc4CC(=O)O)ccc3o2)n1` was tested. Which AC50 did it give?
A: 18.8 µM (active)

Q: With `Cc1ccc(C(C)C)cc1` as the compound, how does the outcome read?
A: inactive

Q: `O=C(O)c1ccccc1C(=O)OCc1ccccc1` was tested. Which outcome did it give?
A: inactive

Q: `CCCCCCCC[Si](OCC)(OCC)OCC` was tested. Which AC50 did it give?
A: 30.1 µM (active)

Q: Which AC50 does the source give for `CCN(Cc1cccnc1)C(=O)c1cccc(Cl)c1[C@]1(C)C(=O)N(Cc2ccc(OC)cc2OC)c2ccc(Cl)cc21` here?
A: 5.26 µM (active)

Q: For `O=C(O)c1ccccc1-n1cc(C(=O)O)c(=O)c2cc(Nc3c(F)cc(F)cc3Cl)c(Cl)cc21`, which outcome is on record?
A: inactive

Q: `Cc1cc2c(cc1C(F)(F)F)N(C(=O)Nc1ccc(Oc3cccnc3C)nc1)CC2` was tested. Which AC50 did it give?
A: 14.4 µM (active)

Q: `CCCCOC(=O)CC(CC(=O)OCCCC)(OC(C)=O)C(=O)OCCCC` was tested. Which outcome did it give?
A: inactive

Read-out: CD38, CD38 (gene 952)
Assay: BSK_SAg_CD38: BioMAP Diversity Plus: SAg Assay for CD38 Biomarker Activity (AID 2283087)
Settings: primary human HUVEC with PBMC; actives raise or lower the signal
Summary of the method: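 CD38 quantified by ELISA (fluorescence) in a superantigen-activated endothelial cell–PBMC co-culture at 24 h post-dose. Activity fitted in both directions relative to DMSO; parallel SRB and Alamar Blue cytotoxicity read-outs.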

Q: How did the outcome turn out when `O=C(O)Cc1cc(I)c(Oc2ccc(O)c(I)c2)c(I)c1` was run?
A: inactive

Q: For `Cc1cccc2ccccc12`, which outcome is on record?
A: inactive

Q: How did the AC50 turn out when `O=c1c(-c2ccc(O)cc2)coc2cc(O)cc(O)c12` was run?
A: 25.1 µM (active)

Q: `CC/C(=C(/CC)c1ccc(O)cc1)c1ccc(O)cc1` was tested. Which AC50 did it give?
A: 19 µM (active)

Q: With `Cc1cc(F)ccc1-c1cc(N2CC[C@@H](O)[C@H]2CO)ncc1N(C)C(=O)C(C)(C)c1cc(C(F)(F)F)cc(C(F)(F)F)c1` as the compound, how does the AC50 read?
A: 10.2 µM (active)

Q: With `O=C1O[C@H]([C@@H](O)CO)C(O)=C1O` as the compound, how does the outcome read?
A: inactive

Q: How did the outcome turn out when `CO[C@H]1/C=C/O[C@@]2(C)Oc3c(C)c(O)c4c(O)c(c(/C=N/N5CCN(C)CC5)c(O)c4c3C2=O)NC(=O)/C(C)=C\C=C\[C@H](C)[C@H](O)[C@@H](C)[C@@H](O)[C@@H](C)[C@H](OC(C)=O)[C@@H]1C` was run?
A: inactive

Q: For `C[C@]12CC[C@@H]3c4ccc(O)cc4CC[C@H]3[C@@H]1CCC2=O`, which outcome is on record?
A: inactive

Q: Which outcome does the source give for `Oc1ccc2ccccc2c1` here?
A: inactive

Q: For `c1ccc(C[n+]2cccc3ccccc32)cc1`, which outcome is on record?
A: inactive

Q: With `CCCCCCCCCCCO` as the compound, how does the outcome read?
A: inactive

Q: Which AC50 does the source give for `O=C(Nc1ccc(Cl)cc1)Nc1ccc(Cl)c(Cl)c1` here?
A: 2.11 µM (active)

Q: `CCCCCCCCOC(=O)c1cc(O)c(O)c(O)c1` was tested. Which AC50 did it give?
A: 13.1 µM (active)

Q: With `CN1C(=O)N(c2ccccc2Br)Cc2cnc(Nc3ccc4c(c3)OCC(CO)O4)nc21` (stereo not given) as the compound, how does the AC50 read?
A: 2.36 µM (active)

Q: `Cc1occc1C(=O)Nc1ccc(C(=O)N2CCC(F)(F)/C(=C\C(=O)N3CCC(N4CCCCC4)CC3)c3ccccc32)cc1` was tested. Which outcome did it give?
A: inactive

Q: For `Cc1oc2c(NC(=O)c3c(Cl)cccc3Cl)cccc2c1C(C)(C)O`, which AC50 is on record?
A: 21.3 µM (active)

Q: `O=C=NCCCCCCN=C=O` was tested. Which outcome did it give?
A: inactive

Q: For `c1ccc2ccccc2c1`, which outcome is on record?
A: inactive

Q: `O=CCCCC=O` was tested. Which outcome did it give?
A: inactive

Q: Which AC50 does the source give for `COc1cc(C(=O)NC2CCN(C)CC2)ccc1Nc1ncc2c(n1)N(C1CCCC1)CC(F)(F)C(=O)N2C` here?
A: 11.6 µM (active)

Q: `O=C1c2ccccc2C(=O)N1CCc1noc(-c2ccc(CN3CCCCCC3)s2)n1` was tested. Which outcome did it give?
A: inactive

Q: With `CCCC(=O)OCCC(C)C` as the compound, how does the outcome read?
A: inactive

Q: Which outcome does the source give for `Clc1cc(Cl)c2c(c1)N=C1CCCCCN1C2` here?
A: inactive

Q: Which AC50 does the source give for `CC(C)(c1cc(Br)c(O)c(Br)c1)c1cc(Br)c(O)c(Br)c1` here?
A: 27.9 µM (active)

Q: Which outcome does the source give for `CCCOC(=O)c1cc(O)c(O)c(O)c1` here?
A: inactive

Q: How did the outcome turn out when `O=C(OCCCCCCOC(=O)c1ccccc1)c1ccccc1` was run?
A: inactive

Q: With `CC(C)(C)c1cc(/C=C2\SC(N)=NC2=O)cc(C(C)(C)C)c1O` as the compound, how does the AC50 read?
A: 12.2 µM (active)

Q: With `CCO[Si](CCCNC(N)=O)(OCC)OCC` as the compound, how does the outcome read?
A: inactive

Q: `O=C(O)Cn1c(=O)n(Cc2ccc(Br)cc2F)c(=O)c2ccc(Cl)cc21` was tested. Which outcome did it give?
A: inactive

Q: Which AC50 does the source give for `COc1ccc2cc(S(=O)(=O)N[C@H](CC(=O)N[C@H](Cc3ccc(CN4[C@H](C)CCC[C@@H]4C)cc3)C(=O)N(C)C(C)C)c3ccc4c(c3)OCO4)ccc2c1` here?
A: 26.2 µM (active)

Q: For `CC(C)(C)c1csc(-c2cc3cc(OCc4ccccc4CC(=O)O)ccc3o2)n1`, which AC50 is on record?
A: 17.9 µM (active)

Q: With `Cc1ccc(C(C)C)cc1` as the compound, how does the outcome read?
A: inactive

Q: With `O=C(O)c1ccccc1C(=O)OCc1ccccc1` as the compound, how does the outcome read?
A: inactive

Q: `CCCCCCCC[Si](OCC)(OCC)OCC` was tested. Which AC50 did it give?
A: 20 µM (active)

Q: `CCN(Cc1cccnc1)C(=O)c1cccc(Cl)c1[C@]1(C)C(=O)N(Cc2ccc(OC)cc2OC)c2ccc(Cl)cc21` was tested. Which AC50 did it give?
A: 8.35 µM (active)

Q: `O=C(O)c1ccccc1-n1cc(C(=O)O)c(=O)c2cc(Nc3c(F)cc(F)cc3Cl)c(Cl)cc21` was tested. Which outcome did it give?
A: inactive

Q: For `Cc1cc2c(cc1C(F)(F)F)N(C(=O)Nc1ccc(Oc3cccnc3C)nc1)CC2`, which AC50 is on record?
A: 7.33 µM (active)

Q: Which outcome does the source give for `CCCCOC(=O)CC(CC(=O)OCCCC)(OC(C)=O)C(=O)OCCCC` here?
A: inactive
